# Laboratory results as given in PubChem BioAssay (NCATS).
# Records with an inconclusive call do not appear. Calls of active or inactive are those of the source. Calls follow the shape of the dose curve; as a rule, active = well fitted curve in the direction sought with a large enough effect; inconclusive = small, poorly fitted or top-dose-only effect, or another doubt; inactive = no such curve, though single readings can be large; an effect the other way counts as inactive or inconclusive.
# Experiments:
# [1] = Quantitative High-Throughput drug screen in 47 multiple myeloma cell lines against the NCATS MIPE library collection: Karpas417_ECACC cell viability assay (AID 1918961); conditions: Karpas417 myeloma viability, CellTiter-Glo ATP luminescence, 48 h; viability (% of DMSO): at 45.8 µM (top of the series)
# How it was run: (§1)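 Myeloma cell lines, 500 cells per well, exposed to MIPE 4.0 library compounds for 48 h at 37C, 5% CO2. Viability from ATP by CellTiter-Glo luminescence; normalised to DMSO (100%) and media-only (0%) wells.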
# [2] = Quantitative High-Throughput drug screen in 47 multiple myeloma cell lines against the NCATS MIPE library collection: H1112_PLB cell viability assay (AID 1918967; also: nearly all actives have a fitted effect of over 30% in size)
# How it was run: (§2)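 Inhibition of cell viability is measured here. Each line was plated at 500 cells per well, treated with MIPE 4.0 drugs, kept 48 hours at 37C, then assayed for ATP content by CellTiter-Glo luminescence.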
# [3] = Quantitative High-Throughput drug screen in 47 multiple myeloma cell lines against the NCATS MIPE library collection: Karpas25_ECACC cell viability assay (AID 1918968; also: nearly all actives have a fitted effect of over 35% in size)
# How it was run: as §2
# [4] = Quantitative High-Throughput drug screen in 47 multiple myeloma cell lines against the NCATS MIPE library collection: KMS27_JCRB cell viability assay (AID 1918970); conditions: KMS27 myeloma cells, CellTiter-Glo ATP viability, 48 h; viability (% of DMSO): at 45.8 µM (top of the series); also: nearly all actives have a fitted effect of over 30% in size
# How it was run: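 Each line is seeded at 500 cells per well and treated with library compounds for 48 hours under 37 °C, 5% CO2. CellTiter-Glo is then added for 5 min at room temperature before median relative luminescence is recorded.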
# [5] = Quantitative High-Throughput drug screen in 47 multiple myeloma cell lines against the NCATS MIPE library collection: KMS26_JCRB cell viability assay (AID 1918975); also: nearly all actives have a fitted effect of over 45% in size
# How it was run: (§3)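 We plated 500 myeloma cells per well, pinned in MIPE 4.0 compounds, and incubated for 48 hours at 37C. ATP was then quantified with CellTiter-Glo, with DMSO and media-only wells defining 100% and 0%.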
# [6] = Quantitative High-Throughput drug screen in 47 multiple myeloma cell lines against the NCATS MIPE library collection: MOLP8_DSMZ cell viability assay (AID 1918977); also: nearly all actives have a fitted effect of over 45% in size
# How it was run: (§4)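 500 cells/well per myeloma line exposed to pinned MIPE 4.0 compounds for 48 h at 37 °C, 5% CO2. Viability read as ATP by CellTiter-Glo luminescence, normalised to DMSO-only (100%) and media-only (0%) wells.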
# [7] = Quantitative High-Throughput drug screen in 47 multiple myeloma cell lines against the NCATS MIPE library collection: OCIMY1_PLB cell viability assay (AID 1918979); also: nearly all actives have a fitted effect of over 35% in size
# How it was run: as §4
# [8] = Quantitative High-Throughput drug screen in 47 multiple myeloma cell lines against the NCATS MIPE library collection: MM1S_ATCC cell viability assay (AID 1918980); also: nearly all actives have a fitted effect of over 45% in size
# How it was run: as §4
# [9] = Quantitative High-Throughput drug screen in 47 multiple myeloma cell lines against the NCATS MIPE library collection: JJN3_DSMZ cell viability assay (AID 1918966; also: nearly all actives have a fitted effect of over 50% in size)
# How it was run: as §2
# [10] = Quantitative High-Throughput drug screen in 47 multiple myeloma cell lines against the NCATS MIPE library collection: KMS12PE_JCRB cell viability assay (AID 1918972); also: nearly all actives have a fitted effect of over 30% in size
# How it was run: as §1
# [11] = Quantitative High-Throughput drug screen in 47 multiple myeloma cell lines against the NCATS MIPE library collection: KMS20_JCRB cell viability assay (AID 1918973); also: nearly all actives have a fitted effect of over 45% in size
# How it was run: as §2
# [12] = Quantitative High-Throughput drug screen in 47 multiple myeloma cell lines against the NCATS MIPE library collection: MM1R_ATCC cell viability assay (AID 1918981); also: nearly all actives have a fitted effect of over 35% in size
# How it was run: as §4
# [13] = Quantitative High-Throughput drug screen in 47 multiple myeloma cell lines against the NCATS MIPE library collection: KHM11_PLB cell viability assay (AID 1918962); also: nearly all actives have a fitted effect of over 35% in size
# How it was run: as §1
# [14] = Quantitative High-Throughput drug screen in 47 multiple myeloma cell lines against the NCATS MIPE library collection: JIM3_ECACC cell viability assay (AID 1918963; also: nearly all actives have a fitted effect of over 35% in size)
# How it was run: as §1
# [15] = Quantitative High-Throughput drug screen in 47 multiple myeloma cell lines against the NCATS MIPE library collection: JIM1_ECACC cell viability assay (AID 1918964)
# How it was run: as §2
# [16] = Quantitative High-Throughput drug screen in 47 multiple myeloma cell lines against the NCATS MIPE library collection: INA6_PLB cell viability assay (AID 1918965; also: nearly all actives have a fitted effect of over 55% in size)
# How it was run: as §1
# [17] = Quantitative High-Throughput drug screen in 47 multiple myeloma cell lines against the NCATS MIPE library collection: KMS12BM_JCRB cell viability assay (AID 1918971); also: nearly all actives have a fitted effect of over 35% in size
# How it was run: as §3
# [18] = Quantitative High-Throughput drug screen in 47 multiple myeloma cell lines against the NCATS MIPE library collection: MMM1_PLB cell viability assay (AID 1918976); also: nearly all actives have a fitted effect of over 35% in size
# How it was run: as §4
# [19] = Quantitative High-Throughput drug screen in 47 multiple myeloma cell lines against the NCATS MIPE library collection: NCIH929_DSMZ cell viability assay (AID 1918978); also: nearly all actives have a fitted effect of over 35% in size
# How it was run: as §4
# Potency is read from the fitted curve at half-maximal effect.
SMILES,Potency [1],Potency [2],Potency [3],Potency [4],Potency [5],Potency [6],Potency [7],Potency [8],Potency [9],Potency [10],Potency [11],Potency [12],Potency [13],Potency [14],Potency [15],Potency [16],Potency [17],Potency [18],Potency [19]
CC(N[C@H]1CCCC[C@H]1NC(=O)c1ccc(Cl)cc1)c1cccc2ccccc12 (stereo partly specified),46.9 nM (active),20900 nM (active),14800 nM (active),118 nM (active),inactive,inactive,inactive,8330 nM (active),,,,,,,,,,,
O=C(Nc1ccc(Oc2ccnc3[nH]ccc23)c(F)c1)c1cccn(-c2ccc(F)cc2)c1=O,4.7 nM (active),,,,,,inactive,inactive,20900 nM (active),inactive,inactive,10500 nM (active),,,,,,,
Cc1ncc(-c2ccnc(Nc3ccc(S(C)(=O)=O)cc3)n2)n1C(C)C,,4180 nM (active),2350 nM (active),2640 nM (active),,1320 nM (active),6620 nM (active),2640 nM (active),2090 nM (active),2960 nM (active),2350 nM (active),2350 nM (active),1660 nM (active),2350 nM (active),2350 nM (active),1180 nM (active),4180 nM (active),4690 nM (active),2090 nM (active)
C[C@@H](Oc1ccc2[nH]nc(C=Cc3cnn(CCO)c3)c2c1)c1c(Cl)cncc1Cl,,6620 nM (active),743 nM (active),inactive,,469 nM (active),11800 nM (active),6620 nM (active),8330 nM (active),inactive,4180 nM (active),,1870 nM (active),372 nM (active),inactive,93.5 nM (active),23500 nM (active),1870 nM (active),235 nM (active)
C[C@H]1[C@@H](OC(=O)CCC(=O)O)O[C@@H]2O[C@@]3(C)CC[C@@H]4[C@H](C)CC[C@@H]1[C@@]24OO3,,16600 nM (active),2350 nM (active),,14800 nM (active),,14800 nM (active),18700 nM (active),1480 nM (active),1050 nM (active),,14800 nM (active),3320 nM (active),6620 nM (active),935 nM (active),2640 nM (active),5260 nM (active),5900 nM (active),2640 nM (active)
CCS(=O)(=O)Nc1ccc2[nH]c(O)c(C(=Nc3ccc(CN4CCCCC4)cc3)c3ccccc3)c2c1,,4690 nM (active),235 nM (active),132 nM (active),469 nM (active),,5900 nM (active),469 nM (active),743 nM (active),148 nM (active),296 nM (active),526 nM (active),418 nM (active),209 nM (active),59 nM (active),469 nM (active),13200 nM (active),209 nM (active),105 nM (active)
O=C1NCCc2[nH]c(-c3ccncc3)cc21,,4180 nM (active),2960 nM (active),1320 nM (active),3320 nM (active),1660 nM (active),5900 nM (active),3720 nM (active),2090 nM (active),,2640 nM (active),2640 nM (active),2090 nM (active),7430 nM (active),662 nM (active),1320 nM (active),3720 nM (active),16600 nM (active),
CC(C)(O)[C@H]1CC[C@@](C)([C@H]2[C@@H](O)C[C@@]3(C)[C@@H]4C[C@H](O[C@@H]5O[C@H](CO)[C@@H](O)[C@H](O)[C@@H]5O)[C@H]5C(C)(C)[C@@H](O[C@@H]6OC[C@@H](O)[C@H](O)[C@@H]6O)CC[C@@]56C[C@@]46CC[C@]23C)O1,,inactive,inactive,,inactive,inactive,inactive,,418 nM (active),,inactive,inactive,inactive,inactive,inactive,inactive,,,inactive
O=C(Nc1cccc(Nc2ncc(Br)c(NCCc3cnc[nH]3)n2)c1)N1CCCC1,,9350 nM (active),5900 nM (active),inactive,10500 nM (active),6620 nM (active),,18700 nM (active),11800 nM (active),,5900 nM (active),14800 nM (active),1180 nM (active),6620 nM (active),,743 nM (active),18700 nM (active),18700 nM (active),7430 nM (active)
O=[N+]([O-])c1cn2c(n1)OC[C@@H](OCc1ccc(OC(F)(F)F)cc1)C2,,inactive,inactive,,inactive,inactive,inactive,2640 nM (active),,inactive,,,inactive,inactive,inactive,,,,
CC(=O)ON=C1C(c2c(O)[nH]c3cc(Br)ccc23)=Nc2ccccc21,,,2640 nM (active),6620 nM (active),,13200 nM (active),26400 nM (active),,20900 nM (active),,,16600 nM (active),13200 nM (active),2960 nM (active),3720 nM (active),935 nM (active),14800 nM (active),20900 nM (active),
